Results filed as inconclusive are left out. Entries that show only a call come without a potency. The source made the active and inactive calls. The call rests on the fitted dose curve; in most records, active means well fitted curve in the direction sought with a large enough effect in the repeat runs; inconclusive means weak or mixed curves; inactive means no such curve, though single readings can be large; an effect the other way counts as inactive or inconclusive.
Test: qHTS assay to identify small molecule HDAC inhibitors - cell viability counter screen (AID 1259365); further: nearly all actives have a fitted effect of over 50% in size
Settings: HCT-116 viability, CellTiter-Glo ATP luminescence, 2 h; series mostly up to 92.4 µM
Outline: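 Cytotoxicity was gauged in wild-type HCT-116 cells after a brief 2hr treatment with DMSO-dissolved compounds at 37C and 5% CO2, using CellTiter-Glo luminescence developed for 30min at room temperature.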

Question: Which outcome does the source give for COc1ccc(OC)c(OC)c1 here?
Answer: inactive

Question: Which outcome does the source give for CCCCCCCCCCCCCCC1CO1 (configuration not stated) here?
Answer: inactive

Question: Which outcome does the source give for C=CCCCCCC here?
Answer: inactive

Question: For N#Cc1cc2ccccc2c2ccccc12, which outcome is on record?
Answer: inactive

Question: With CCOC(=O)C1=NN(c2ccccc2)C(=O)C1 as the compound, how does the outcome read?
Answer: inactive

Question: Which outcome does the source give for OCCC1CCCCN1 (configuration not stated) here?
Answer: inactive

Question: Which outcome does the source give for CC(=O)/C=C/C1C(C)=CCCC1(C)C (configuration not stated) here?
Answer: inactive

Question: Which outcome does the source give for CCCCCCCCN(C)C here?
Answer: inactive

Question: Which outcome does the source give for O=C1CCCCCO1 here?
Answer: inactive

Question: For Oc1ccc(O)c2c(O)cccc12, which outcome is on record?
Answer: inactive

Question: With Cc1ccc(C(N)=O)cc1N as the compound, how does the outcome read?
Answer: inactive

Question: With O=[N+]([O-])c1cccc(Cl)c1Cl as the compound, how does the outcome read?
Answer: inactive

Question: Which outcome does the source give for O=C(O)C1CCC(C(=O)O)CC1 (configuration not stated) here?
Answer: inactive

Question: Which outcome does the source give for CC(C)(C)c1ccc(OCC2CO2)cc1 (configuration not stated) here?
Answer: inactive

Question: For O=C1c2cccc(O)c2C(=O)c2c(O)cc(CO)cc21, which outcome is on record?
Answer: inactive

Question: For N#CCCNCCC#N, which outcome is on record?
Answer: inactive

Question: Which outcome does the source give for OCC1CC2CC1C1CCC(CO)C21 (configuration not stated) here?
Answer: inactive

Question: For Cc1occc1S, which outcome is on record?
Answer: inactive

Question: Which outcome does the source give for CC(=O)[C@@]1(O)CC[C@H]2[C@@H]3C[C@H](C)C4=CC(=O)CC[C@]4(C)[C@H]3CC[C@@]21C here?
Answer: inactive

Question: With C[Si](C)O[Si](C)(C)O[Si](C)(C)O[Si](C)C as the compound, how does the outcome read?
Answer: inactive

Question: Which outcome does the source give for CN(C)CCCNCCCN here?
Answer: inactive

Question: For CCc1nn(C2CCCCC2)c2cc(C3(C#N)CCC(C(=O)O)CC3)ccc12 (configuration not stated), which outcome is on record?
Answer: inactive

Question: Which outcome does the source give for FC(F)(F)C(F)(F)C(F)(F)C(F)(F)C(F)(F)C(F)(F)CCI here?
Answer: inactive

Question: With Cc1ncsc1CCO as the compound, how does the outcome read?
Answer: inactive

Question: With CCOC(=O)CC(=O)c1cc(F)c(Cl)nc1Cl as the compound, how does the outcome read?
Answer: inactive

Question: With ClC(Cl)(Cl)c1ccc(C(Cl)(Cl)Cl)cc1 as the compound, how does the outcome read?
Answer: inactive

Question: For O=C(Cl)c1c(Cl)cccc1Cl, which outcome is on record?
Answer: inactive

Question: With O=S(=O)(O)c1ccc(O)c2ncccc12 as the compound, how does the outcome read?
Answer: inactive

Question: With CCCCCOC(=O)c1ccc(O)cc1 as the compound, how does the outcome read?
Answer: inactive

Question: For C#CCOC(=O)[C@@H](C)Oc1ccc(Oc2ncc(Cl)cc2F)cc1, which outcome is on record?
Answer: inactive

Question: Which outcome does the source give for CC1=CC(=O)/C(=C(/C)O)C(=O)O1 here?
Answer: inactive

Question: For CCOC(=O)CC(C)C, which outcome is on record?
Answer: inactive

Question: For COC(=O)C(C)=O, which outcome is on record?
Answer: inactive

Question: With c1ccc(CNCc2ccccc2)cc1 as the compound, how does the outcome read?
Answer: inactive

Question: Which outcome does the source give for SC1CCCC1 here?
Answer: inactive

Question: Which outcome does the source give for CCCCCCCCC(CO)CCCCCC (configuration not stated) here?
Answer: inactive

Question: For CCOc1ccc2[nH]cc(C(=O)NCc3ccccc3)c(=O)c2n1, which outcome is on record?
Answer: inactive

Question: With CCCCCCCCCCCCC(=O)O as the compound, how does the outcome read?
Answer: inactive

Question: For C1=Cc2ccccc2C1, which outcome is on record?
Answer: inactive

Test: qHTS assay to identify small molecule agonists of the sonic hedgehog signaling (Shh) pathway - cell viability counter screen (AID 1259366); further: nearly all actives have a fitted effect of over 50% in size
Settings: NIH/3T3 Gli1-Luc viability, CellTiter-Fluor, 24 h; series mostly up to 92.4 µM
Outline: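 Stable Gli1-Luc NIH/3T3 clone, 2,000 cells/well. Compound exposure 24hr at 37C. Read-out: CellTiter-Fluor fluorescence.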

Question: With COc1ccc(OC)c(OC)c1 as the compound, how does the Potency read?
Answer: inactive

Question: For CCCCCCCCCCCCCCC1CO1 (configuration not stated), which Potency is on record?
Answer: inactive

Question: For C=CCCCCCC, which Potency is on record?
Answer: inactive

Question: Which Potency does the source give for N#Cc1cc2ccccc2c2ccccc12 here?
Answer: inactive

Question: Which Potency does the source give for CCOC(=O)C1=NN(c2ccccc2)C(=O)C1 here?
Answer: inactive

Question: Which Potency does the source give for CCCCCCCCN(C)C here?
Answer: inactive

Question: Which Potency does the source give for O=C1CCCCCO1 here?
Answer: inactive

Question: For Oc1ccc(O)c2c(O)cccc12, which Potency is on record?
Answer: inactive

Question: For O=[N+]([O-])c1cccc(Cl)c1Cl, which Potency is on record?
Answer: inactive

Question: Which Potency does the source give for O=C(O)C1CCC(C(=O)O)CC1 (configuration not stated) here?
Answer: inactive

Question: Which Potency does the source give for CC(C)(C)c1ccc(OCC2CO2)cc1 (configuration not stated) here?
Answer: inactive

Question: With O=C1c2cccc(O)c2C(=O)c2c(O)cc(CO)cc21 as the compound, how does the Potency read?
Answer: inactive

Question: For OCC1CC2CC1C1CCC(CO)C21 (configuration not stated), which Potency is on record?
Answer: inactive

Question: Which Potency does the source give for Cc1occc1S here?
Answer: inactive

Question: For C[Si](C)O[Si](C)(C)O[Si](C)(C)O[Si](C)C, which Potency is on record?
Answer: inactive

Question: Which Potency does the source give for FC(F)(F)C(F)(F)C(F)(F)C(F)(F)C(F)(F)C(F)(F)CCI here?
Answer: inactive

Question: Which Potency does the source give for Cc1ncsc1CCO here?
Answer: inactive

Question: Which Potency does the source give for CCOC(=O)CC(=O)c1cc(F)c(Cl)nc1Cl here?
Answer: inactive

Question: Which Potency does the source give for ClC(Cl)(Cl)c1ccc(C(Cl)(Cl)Cl)cc1 here?
Answer: inactive

Question: With O=C(Cl)c1c(Cl)cccc1Cl as the compound, how does the Potency read?
Answer: inactive

Question: With O=S(=O)(O)c1ccc(O)c2ncccc12 as the compound, how does the Potency read?
Answer: inactive

Question: For CCCCCOC(=O)c1ccc(O)cc1, which Potency is on record?
Answer: inactive

Question: For C#CCOC(=O)[C@@H](C)Oc1ccc(Oc2ncc(Cl)cc2F)cc1, which Potency is on record?
Answer: inactive

Question: For CCOC(=O)CC(C)C, which Potency is on record?
Answer: inactive

Question: Which Potency does the source give for COC(=O)C(C)=O here?
Answer: inactive

Question: For c1ccc(CNCc2ccccc2)cc1, which Potency is on record?
Answer: inactive

Question: Which Potency does the source give for SC1CCCC1 here?
Answer: inactive

Question: With CCCCCCCCCCCCC(=O)O as the compound, how does the Potency read?
Answer: inactive

Test: qHTS assay to identify small molecule antagonists of the sonic hedgehog signaling (Shh) pathway - cell viability counter screen (AID 1259367); further: nearly all actives have a fitted effect of over 55% in size; further: potency means the concentration at half of the fitted maximal effect
Settings: NIH/3T3 Gli1-Luc viability, CellTiter-Fluor, 24 h; series mostly up to 92.4 µM
Outline: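 Viability was read by CellTiter-Fluor fluorescence in the same wells, reagent added 23 hr into compound treatment and incubated 1 hr at 37C. The 3T3 Gli1-Luc reporter cells (2,000/well) received conditioned medium after compound and ran 24 hr.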

Question: With COc1ccc(OC)c(OC)c1 as the compound, how does the Potency read?
Answer: inactive

Question: With N#Cc1cc2ccccc2c2ccccc12 as the compound, how does the Potency read?
Answer: inactive

Question: With OCCC1CCCCN1 (configuration not stated) as the compound, how does the Potency read?
Answer: inactive

Question: Which Potency does the source give for CC(=O)/C=C/C1C(C)=CCCC1(C)C (configuration not stated) here?
Answer: inactive

Question: With CCCCCCCCN(C)C as the compound, how does the Potency read?
Answer: inactive

Question: Which Potency does the source give for O=C1CCCCCO1 here?
Answer: inactive

Question: Which Potency does the source give for Oc1ccc(O)c2c(O)cccc12 here?
Answer: inactive

Question: For Cc1ccc(C(N)=O)cc1N, which Potency is on record?
Answer: inactive

Question: With O=[N+]([O-])c1cccc(Cl)c1Cl as the compound, how does the Potency read?
Answer: inactive

Question: For O=C1c2cccc(O)c2C(=O)c2c(O)cc(CO)cc21, which Potency is on record?
Answer: inactive

Question: Which Potency does the source give for N#CCCNCCC#N here?
Answer: inactive

Question: For OCC1CC2CC1C1CCC(CO)C21 (configuration not stated), which Potency is on record?
Answer: inactive

Question: Which Potency does the source give for Cc1occc1S here?
Answer: inactive

Question: For CC(=O)[C@@]1(O)CC[C@H]2[C@@H]3C[C@H](C)C4=CC(=O)CC[C@]4(C)[C@H]3CC[C@@]21C, which Potency is on record?
Answer: inactive

Question: For CN(C)CCCNCCCN, which Potency is on record?
Answer: inactive

Question: For CCc1nn(C2CCCCC2)c2cc(C3(C#N)CCC(C(=O)O)CC3)ccc12 (configuration not stated), which Potency is on record?
Answer: 27.3 µM (active)

Question: Which Potency does the source give for FC(F)(F)C(F)(F)C(F)(F)C(F)(F)C(F)(F)C(F)(F)CCI here?
Answer: inactive

Question: For Cc1ncsc1CCO, which Potency is on record?
Answer: inactive

Question: For CCOC(=O)CC(=O)c1cc(F)c(Cl)nc1Cl, which Potency is on record?
Answer: inactive

Question: Which Potency does the source give for ClC(Cl)(Cl)c1ccc(C(Cl)(Cl)Cl)cc1 here?
Answer: inactive

Question: For CC1=CC(=O)/C(=C(/C)O)C(=O)O1, which Potency is on record?
Answer: inactive

Question: For CCOC(=O)CC(C)C, which Potency is on record?
Answer: inactive

Question: With CCCCCCCCC(CO)CCCCCC (configuration not stated) as the compound, how does the Potency read?
Answer: inactive

Question: For CCOc1ccc2[nH]cc(C(=O)NCc3ccccc3)c(=O)c2n1, which Potency is on record?
Answer: inactive

Question: Which Potency does the source give for C1=Cc2ccccc2C1 here?
Answer: inactive
